Source: the supplement of paper PMC9801561
± gives the standard deviation of the averaged measurements.

Assays:
[1] = system: Escherichia coli Nissle 1917; assay: area under OmniLog respiration curve over 48 h (OmniLog units x h); higher = more growth / nutrient utilisation; extreme values may be limits of the assay; settings: incubation: 48 h, 37 °C
[2] = system: Escherichia coli Nissle 1917; assay: DuctApe activity index of respiration/growth curve (0 no growth to 9 maximum) (index 0-9); higher = more growth / nutrient utilisation, active = 3 or more; extreme values may be limits of the assay; settings: incubation: 48 h, 37 °C
[3] = nutrient role: C-Source, carboxylic acid
[4] = nutrient role: sole phosphorus source (pyruvate carbon)
[5] = nutrient role: C-Source, alcohol
[6] = nutrient role: sole sulfur source (pyruvate carbon)
[7] = nutrient role: sole nitrogen source (pyruvate carbon)
[8] = nutrient role: C-Source, carbohydrate
[9] = nutrient role: C-Source, amino acid
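For DuctApe activity index of respiration/growth curve (0 no growth to 9 maximum) in this document: biolog PM4 phosphorus and sulfur plates, tetrazolium violet dye reduction read in the OmniLog every 15 min, kinetic curves scored by DuctApe, each plate run in triplicate.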

## O=C(O)[C@]1(O)C[C@@H](O)[C@@H](O)[C@H](O)C1 [Quinic acid]
[1]; [3]
  area under OmniLog respiration curve: 4.72
[2]; [3]
  DuctApe activity index: 0 (inactive)

## O=P1(O)OP(=O)(O)OP(=O)(O)O1 [Trimetaphosphate]
[1]; [4]
  area under OmniLog respiration curve: 9730 ± 800
[2]; [4]
  DuctApe activity index: 9 (active)

## O=C(O)CC(=O)O [Malonic acid]
[1]; [3]
  area under OmniLog respiration curve: 4.72
[2]; [3]
  DuctApe activity index: 0 (inactive)

## CC(O)CO (stereo not drawn) [1,2-Propanediol]
[1]; [5]
  area under OmniLog respiration curve: 123 ± 100
[2]; [5]
  DuctApe activity index: 1.33 (inactive)

## CC(=O)N[C@H]1[C@H]([C@H](O)[C@H](O)CO)OC(O)(C(=O)O)C[C@@H]1O (stereo partly drawn) [N-Acetyl-Neuraminic acid]
[1]; [3]
  area under OmniLog respiration curve: 6140 ± 840
[2]; [3]
  DuctApe activity index: 7 (active)

## O=S(=O)(O)SSS(=O)(=O)O [Tetrathionate]
[1]; [6]
  area under OmniLog respiration curve: 7150 ± 120
[2]; [6]
  DuctApe activity index: 7.67 (active)

## NCCCCCC(=O)O [e-Amino-N-Caproic acid]
[1]; [7]
  area under OmniLog respiration curve: 1240 ± 1000
[2]; [7]
  DuctApe activity index: 2.33 (inactive)

## OC[C@H]1O[C@@H](Oc2ccc(O)cc2)[C@H](O)[C@@H](O)[C@@H]1O [Arbutin]
[1]; [8]
  area under OmniLog respiration curve: 4.72
[2]; [8]
  DuctApe activity index: 0 (inactive)

## O=C(O)C[C@H](O)C(=O)O [L-Malic acid]
[1]; [3]
  area under OmniLog respiration curve: 8910 ± 230
[2]; [3]
  DuctApe activity index: 8.67 (active)

## O=C(O)CC(O)C(=O)O (racemic) [DL-Malic acid]
[1]; [3]
  area under OmniLog respiration curve: 8150 ± 730
[2]; [3]
  DuctApe activity index: 8 (active)

## O=C(O)[C@H](O)[C@@H](O)C(=O)O [L-Tartaric acid]
[1]; [3]
  area under OmniLog respiration curve: 34 ± 28
[2]; [3]
  DuctApe activity index: 0 (inactive)

## NCC(=O)N1CCC[C@H]1C(=O)O
[1]; [9]
  area under OmniLog respiration curve: 7860 ± 920
[2]; [9]
  DuctApe activity index: 8 (active)

## N[C@H](CS)C(=O)O [D-Cysteine]
[1]; [6]
  area under OmniLog respiration curve: 7100 ± 110
[2]; [6]
  DuctApe activity index: 7.33 (active)

## O=P(O)(O)OC[C@H]1OC(O)(CO)[C@@H](O)[C@@H]1O (stereo partly drawn) [D-Fructose-6-Phosphate]
[1]; [8]
  area under OmniLog respiration curve: 9900 ± 640
[2]; [8]
  DuctApe activity index: 9 (active)
